As a reminder, the inhibition is the change of the read-out against control, counted positive when it falls.

Out of some 290,000 compounds screened, about 150 (0.052%) were called active.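 The calls were made as follows: active = inhibition of at least 50% with at least 30 cells and total cytoplasm GFP at most 10,000,000; inconclusive = under 30 cells or total GFP of 10,000,000 plus; inactive = the rest.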 The list comes from a sample in which actives are over-represented; it also holds similar structures and randomly drawn compounds. Measured potencies and affinities stand elsewhere.

G-protein coupled receptor 35 (Homo sapiens), sequence (Q9HC97 whole entry, looked up): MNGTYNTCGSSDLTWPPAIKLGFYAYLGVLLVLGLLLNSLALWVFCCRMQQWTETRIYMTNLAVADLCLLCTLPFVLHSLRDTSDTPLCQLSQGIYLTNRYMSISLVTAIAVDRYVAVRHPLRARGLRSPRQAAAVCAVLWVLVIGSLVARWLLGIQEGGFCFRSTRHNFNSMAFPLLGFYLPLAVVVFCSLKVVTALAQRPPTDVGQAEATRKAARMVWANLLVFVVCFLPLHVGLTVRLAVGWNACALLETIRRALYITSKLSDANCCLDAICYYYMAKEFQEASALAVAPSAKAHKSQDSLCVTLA

The test has as its target G-protein coupled receptor 35 (Homo sapiens) (UniProt Q9HC97). In words: GPR35 antagonists blocking zaprinast-driven arrestin recruitment, primary screen, imaging, U2OS, beta-arrestin-GFP, zaprinast agonist (AID 2058). The settings on record: U2OS GPR35 beta-arrestin-GFP translocation imaging, zaprinast antagonism; at 10 µM; stronger effect = higher value. In general terms: Activated receptors often draw arrestin, which recruitment assays turn into a signal.
`O=c1[nH]c(CN2CCCC2)nc2sc3c(c12)CCC3`: the inhibition was 0.2% (inactive).
With `CCOC(=O)N1CC=C2C(C#N)=C(N)C(C#N)(C#N)[C@H](c3cccs3)C2C1` (stereo partly specified), the inhibition was 12.4% (inactive).
Turning to `CC(/C=C1\SC(=S)N(CCCC(=O)Nc2ccc(C(=O)O)cc2)C1=O)=C\c1ccccc1`, the inhibition is 114% (active).
For the compound `O=S(=O)(Nc1ccc(N=Nc2ccc(O)c3ccccc23)cc1)c1ccccc1`, the inhibition was 70.3% (active).
Turning to `C[n+]1ccc(/C=C/c2c[nH]c3ccc(F)cc23)cc1`, the inhibition is -4.5% (inactive).
As for `Cn1ccc(=Nc2ccc(NC(=O)c3ccc(N=c4ccn(C)c5ccc([N+](=O)[O-])cc45)cc3)cc2)cc1`, the inhibition is 53.5% (active).
Regarding `Nc1nc2ccc([N+](=O)[O-])cc2[nH]1`, the inhibition was 20.4% (inactive).
For `CC1=C(C(=O)Nc2ccc(Cl)cc2C(=O)N2CCC(C(N)=O)CC2)SCCO1`, the inhibition was 16.5% (inactive).
With `CC(C)NCCOCCOc1ccccc1F`, the inhibition is 12.6% (inactive).
The same measure for `O=C(c1ccsc1)N1CCCC(Nc2ccc(F)c(F)c2)C1` (stereo unspecified): 0% (inactive); for `C[C@@H]1CC=C[C@H]2[C@H]1C(=O)N(Cc1ccccc1)[C@H]2c1ccc(F)c(-c2ccc(N(C)C)cc2)c1`: 17.6% (inactive).
As to `CC(C)CCN1CCNC(=O)C1CC(=O)NCCCN1CCOCC1` (stereo unspecified), the inhibition is -0.8% (inactive).
`O=C(Nc1ccccc1)C1=C[C@@H](c2csc3ccccc23)C[C@@H](OCc2ccc(CO)cc2)O1`: the inhibition is -24.8% (inactive).
For the compound `CN1CCc2nc(NC(=O)c3cccc(OC(F)F)c3)sc2C1`, the inhibition is 4.4% (inactive).
On to `Cc1ccc(CNC(=O)CSc2nc3ccsc3c(=O)n2Cc2ccc(C(=O)O)cc2)cc1`, for which the inhibition is -4.6% (inactive).
As to `COC(=O)c1cc(NC(=O)c2ccccc2)c(=O)oc1C`, the inhibition was -9.4% (inactive).
With `O=[N+]([O-])c1ccc2[nH]nc(-c3ccccc3)c2c1`, the inhibition was -6.7% (inactive).
For the compound `C[N+]1=C(/C=C/Nc2ccccc2Cl)C(C)(C)c2ccccc21`, the inhibition was 6.8% (inactive).
With `O=C(CN1C(=O)S/C(=C/C=C/c2ccccc2)C1=O)Nc1ccc(C(=O)O)cc1`, the inhibition is -12.3% (inactive).
Turning to `Nc1c(S(=O)(=O)c2cccs2)c2nc3ccccc3nc2n1CC1CCCO1` (stereo unspecified), the inhibition is 4.2% (inactive).
Regarding `O=C(Nc1nc2ccc3ccccc3c2s1)c1ccc(N2CCCCC2)c([N+](=O)[O-])c1`, the inhibition is 5.5% (inactive).
Turning to `C=CCCCCCCCCc1nc(SCC(C)=O)n[nH]1`, the inhibition is 18.4% (inactive).
With `NC(=O)c1cc2cc([N+](=O)[O-])ccc2oc1=O`, the inhibition is -20% (inactive).
Turning to `COc1ccccc1N1CCN(S(=O)(=O)c2ccc(Cl)s2)CC1`, the inhibition was -2.5% (inactive).
With `O=C(NCC1CCCO1)c1cc2cc(Cl)ccc2[nH]1` (stereo unspecified), the inhibition was 2.4% (inactive).
To `N#CC1=C(N)C(C#N)(C#N)C(c2ccncc2)C2CN(C(=O)OCc3ccccc3)CC=C12` (stereo unspecified) belongs -3% (inactive); to `CC(C)c1ccc(NC(=O)CSc2nc3ccsc3c(=O)n2CCC(=O)O)cc1`, 6.9% (inactive); to `CC1(C)CC(NCCN2CCN(C3=CC(=C(C#N)C#N)CC(C)(C)C3)CC2)=CC(=C(C#N)C#N)C1`, -1% (inactive).
For the compound `N#C/C(=C/c1ccc(N2CCOCC2)o1)c1ccc(Cl)cc1`, the inhibition is -12.2% (inactive).
The same measure for `COc1ccc2c(c1)c(/C=C/c1cc[n+](C)cc1)cn2C`: 48.7% (inactive); for `CCn1c(Oc2ccc(F)cc2)nc2c1c(=O)n(C)c(=O)n2C`: 5.5% (inactive); for `CCC1(C)Cc2ccccc2-c2[nH][nH]c(=O)c21` (stereo unspecified): -5.1% (inactive).
For `COc1ccc(C(=O)NCCc2nnc(SCC(=O)Nc3ccc(Br)cc3)n2C)cc1`, the inhibition is 0.4% (inactive).
To `O=C(NC1CCCc2ccccc21)c1cn2ccccc2n1` (stereo unspecified) belongs 13.2% (inactive).
On to `CC(C)N1C(=O)S/C(=C\c2ccc(-c3ccc(Cl)c(C(=O)O)c3)o2)C1=O`, for which the inhibition is -27.6% (inactive).
The same measure for `N#CC1=C(N)C(C#N)(C#N)[C@H](c2ccncc2)[C@H]2CN(C(=O)OCc3ccccc3)CC=C12`: 1% (inactive); for `NNC(=O)c1oc2nc(-c3ccco3)cc(-c3ccco3)c2c1N`: 92.5% (active).
Turning to `CC1CN(CCC(=O)Nc2ccc3c(c2)OCO3)CC(C)O1` (stereo unspecified), the inhibition is -12% (inactive).
Consider `Cc1[nH]c(=O)[nH]c(=O)c1S(=O)(=O)N1CCCC(C(=O)N2CCN(c3ccccc3Cl)CC2)C1` (stereo unspecified), for which the inhibition is 3.5% (inactive).
With `CC(C)(C)[C@H]1C=C(C(=O)NCc2nc3ccccc3[nH]2)O[C@@H](OCc2ccc(CO)cc2)C1`, the inhibition was 9.8% (inactive).
Consider `O=[N+]([O-])c1c(Nc2ccc(O)cc2)cc(Cl)c2nonc12`, for which the inhibition is 72.1% (active).
With `Cc1cc(C)c(NC(=O)NC2CCCCC2)c(C)c1`, the inhibition is -0.9% (inactive).
In the case of `N#Cc1c(C(F)(F)F)cc(=O)[nH]c1SCC(=O)O`, the inhibition is -12% (inactive).
Take `O=C(O)c1ccc(Nc2cc(Cl)c3nonc3c2[N+](=O)[O-])cc1`: the inhibition is 8.7% (inactive).
With `CCOC(=O)N1CC=C2C(C#N)=C(N)C(C#N)(C#N)[C@H](c3ccccc3OCC)[C@H]2C1`, the inhibition is 2.1% (inactive).
On to `Cc1ccc2[nH]cc(/C=C/c3cc[n+](C)cc3)c2c1`, for which the inhibition is 29.2% (inactive).
Take `Cc1ccc(/C=C2/SC(=S)N(CCCC(=O)Nc3ccc(O)cc3)C2=O)cc1`: the inhibition is 36.2% (inactive).
As for `O=S(=O)(Nc1ccc(N=Nc2ccccc2)cc1)c1ccccc1`, the inhibition was -12.2% (inactive).
Regarding `COc1cccc(/C=C2/SC(=S)N(CCCC(=O)Nc3ccc(O)cc3)C2=O)c1`, the inhibition was 24% (inactive).
The same measure for `COc1cc(C2C3CN(C)CC=C3C(C#N)=C(N)C2(C#N)C#N)ccc1OC(C)C` (stereo unspecified): 16.1% (inactive); for `CCN(C(=O)Cc1c(C(=O)O)n(C)c2ccccc12)c1cccc(C)c1`: 6.8% (inactive); for `CC1(C)Cc2ccccc2/C(=C/C(=O)N2CCCCCC2)N1`: 7.4% (inactive).
Regarding `O=C(/C=C/c1ccccc1)NC(NC(=S)Nc1ccc(Cl)cc1Cl)C(Cl)(Cl)Cl` (stereo unspecified), the inhibition was 76.2% (active).
Turning to `O=S(=O)(Nc1nc2ccccc2nc1-[n+]1ccccc1)c1ccc(Cl)cc1`, the inhibition is -1.7% (inactive).
With `CSc1nc2ccccc2cc1/C=C(\C#N)c1cccc(C)c1`, the inhibition was 55.3% (active).
`O=C(N/N=C/c1cccs1)[C@H]1C[C@@H]1c1ccccc1`: the inhibition was 9.8% (inactive).
With `COc1ccc(-n2c(C)nnc2SCC(=O)N2CCOCC2)cc1`, the inhibition was -0.9% (inactive).
For the compound `Cc1nc(N2CCCCC2)c2c(C)c(C(=O)Nc3cccc(C(F)(F)F)c3)sc2n1`, the inhibition is 14.1% (inactive).
To `Cc1cc(-c2nnc(SCC(=O)Nc3ccccc3Cl)n2C)no1` belongs 18.2% (inactive); to `O=C(CCCN1C(=O)/C(=C/c2ccco2)SC1=S)Nc1cccc(C(=O)O)c1`, 5.8% (inactive); to `Cc1cc(/C=C(\C#N)c2nc3ccccc3[nH]2)c(C)n1C`, -1.1% (inactive).
Take `CC(NC(=O)Cn1nc(C(=O)O)c2ccccc2c1=O)C12CC3CC(CC(C3)C1)C2` (stereo unspecified): the inhibition is 8% (inactive).
For `CN(C)/C=C1\SC(=S)N(c2ccc(Br)cc2)C1=O`, the inhibition is 21.4% (inactive).
With `COc1ccc(/C=C2/SC(=S)N(Cc3ccccc3)C2=O)cc1O`, the inhibition was -18.7% (inactive).
As for `C(/C=C/C=C/Nc1ccccc1)=Nc1ccccc1`, the inhibition is 90.5% (active).
For the compound `Cc1ccc(/C=C(/C#N)C(=O)NC(C)c2ccccc2)o1` (stereo unspecified), the inhibition was -7.7% (inactive).
With `O=C(CCCN1C(=O)/C(=C/c2ccccc2)SC1=S)Nc1cccc(O)c1`, the inhibition is -8.3% (inactive).
Turning to `Cc1ccc(NC(=O)c2nc[nH]c2C(=O)N[C@@H](C)c2ccccc2)cc1`, the inhibition was 53.8% (inactive).
With `COc1ccc(Cc2nnc(SCC(=O)NC3CCCCC3)n2C)cc1`, the inhibition was 9.8% (inactive).
To `COc1cc([C@@H]2[C@H]3CN(C)CC=C3C(C#N)=C(N)C2(C#N)C#N)cc2c1OCO2` belongs 48.3% (inactive).
`CN(C)c1ccc(/C=C/C(=O)c2ccccc2O)cc1`: the inhibition is 21.4% (inactive).
As to `CCOc1ccc(/C=C2\SC(=S)NC2=O)cc1OC`, the inhibition is -8% (inactive).
For `COc1ccc(/C=C(\C#N)C(=O)NC(C)c2ccccc2)cc1O` (stereo unspecified), the inhibition was 9.9% (inactive).
The same measure for `COc1ccc(C)cc1Nc1n[n+](-c2ccccc2)c(-c2ccc(C(=O)O)cc2)s1`: 7.9% (inactive).
As for `COc1ccc(CC(=O)OCC(=O)NC(=O)NC2CCCCC2)cc1`, the inhibition is 6.4% (inactive).
The same measure for `S=c1nc(-c2ccccc2)n(Cc2cccnc2)c2c1CCCC2`: 14.8% (inactive); for `CC[n+]1c(/C=C/c2ccc(N(C)C)cc2)ccc2ccccc21`: 6.3% (inactive); for `CC(C)CCn1c(CN2CCOCC2)nc2c1c(=O)n(C)c(=O)n2C`: -9.6% (inactive).
In the case of `Cc1cc(-c2nn(-c3ccccc3F)cc2CN2CCC(O)CC2)c(C)s1`, the inhibition was -0.9% (inactive).
Consider `N#C/C(=C\c1ccc(N2CCOCC2)o1)c1ccccc1`, for which the inhibition is 19.5% (inactive).
The same measure for `Cc1cccc(N=Cc2[nH]c3ccc(Br)c(Cl)c3c2O)c1`: 54% (active); for `O=S(=O)(Nc1nc2ccccc2nc1Cl)c1ccc(Cl)cc1`: -9.2% (inactive).
To `Cc1ccc(N/C(N)=N/c2nc(CSc3ccccn3)cc(=O)[nH]2)c(C)c1` belongs 2.7% (inactive); to `CC(C)(C)C(=O)C[n+]1ccccc1`, -9.2% (inactive); to `C#CCOCCOCCOCCNc1nc(N2CCN(C(=O)[C@H]([C@@H](C)CC)n3cc(CCCN=C(N)N)nn3)CC2)nc(N2CCN(C(=O)[C@H](Cc3ccc(O)cc3)n3cc(CCO)nn3)CC2)n1`, -6.4% (inactive).
Consider `CC(=C\c1ccccc1)/C=C1/SC(=O)N(CCCC(=O)Nc2ccc(C(=O)O)cc2)C1=O`, for which the inhibition was 108% (active).
To `COc1ccc(C2c3c(ccc4ccccc34)Oc3ncn4nc(CO/N=C/c5ccccc5)nc4c32)cc1` (stereo unspecified) belongs -1.8% (inactive); to `Cc1ccc(Cn2ncc(Cl)c(Cl)c2=O)cc1`, 33.1% (inactive).
As for `COC(=O)c1cc(-c2ccc(Cl)cc2)n[nH]1`, the inhibition was 10.8% (inactive).
Take `CC(=O)Nc1ccc(-c2nnc(SCc3ccccc3C#N)n2C)cc1`: the inhibition was -3.6% (inactive).
The same measure for `COCCNC(=O)CSc1nc2ccc(N3CCOCC3)cc2c(=O)n1CCc1ccccc1`: -7.7% (inactive).
Take `O=C(NCCN1CCOCC1)c1c[nH]c2ccc(S(=O)(=O)N3CCOCC3)cc2c1=O`: the inhibition was 3% (inactive).
For `CC(=O)NS(=O)(=O)c1ccc(NC(=O)/C=C/c2cn(-c3ccccc3)nc2-c2ccccc2)cc1`, the inhibition was -3% (inactive).
For `CCCCC1=CC2=CC(=O)C(C)(OC(=O)CC)C(=O)C2=CN1C(CO)CO` (stereo unspecified), the inhibition is -6.6% (inactive).
The same measure for `CC(=O)n1cc(N(C(=O)CCl)c2ccc([N+](=O)[O-])cc2)c2ccccc21`: -2.4% (inactive); for `O=C(NCc1nnc(SCc2ccccc2)n1-c1ccccc1)C12CC3CC(CC(C3)C1)C2`: -5.7% (inactive).

For the origin of these results see PubChem BioAssay AID2058 (Sanford-Burnham Center for Chemical Genomics, 2009).
